Results as given in the supplement of paper PMC11732987, “Enantioselective OTUD7B fragment discovery through chemoproteomics screening and high-throughput optimisation” (Communications Chemistry, 2025).

Legend:
Assay in all cases: log2 ratio of Biotin-Ahx-Ub-VS probe labelling (fragment/DMSO); higher = less target engagement (more negative = stronger competition), active = hit call of the paper (q ≤ 0.05, log2 ratio ≤ -1)
Settings in all cases: compound concentration: 200 uM; treatment time: 3 h
USP34 = USP34 (UniProt Q70CQ2)
Method in brief: (§1)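 HEK293T lysate, 495 µg per sample in Tris/CHAPS/IGEPAL buffer with protease inhibitors, was treated in triplicate with fragment at 200 µM or vehicle for 3 h and then with Biotin-Ahx-Ub-VS at 0.5 µM final for 1 h. Labelled DUBs were NeutrAvidin-enriched, digested with LysC and trypsin, and run by diaPASEF LC-MS/MS. Spectronaut label-free quantities were global-median-normalised, and values are average log2 fragment/vehicle ratios by unpaired t-test on proteins with ≥2 unique peptides.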

USP36 = target: T1, USP36 (UniProt Q9P275)
T1 sequence (whole entry): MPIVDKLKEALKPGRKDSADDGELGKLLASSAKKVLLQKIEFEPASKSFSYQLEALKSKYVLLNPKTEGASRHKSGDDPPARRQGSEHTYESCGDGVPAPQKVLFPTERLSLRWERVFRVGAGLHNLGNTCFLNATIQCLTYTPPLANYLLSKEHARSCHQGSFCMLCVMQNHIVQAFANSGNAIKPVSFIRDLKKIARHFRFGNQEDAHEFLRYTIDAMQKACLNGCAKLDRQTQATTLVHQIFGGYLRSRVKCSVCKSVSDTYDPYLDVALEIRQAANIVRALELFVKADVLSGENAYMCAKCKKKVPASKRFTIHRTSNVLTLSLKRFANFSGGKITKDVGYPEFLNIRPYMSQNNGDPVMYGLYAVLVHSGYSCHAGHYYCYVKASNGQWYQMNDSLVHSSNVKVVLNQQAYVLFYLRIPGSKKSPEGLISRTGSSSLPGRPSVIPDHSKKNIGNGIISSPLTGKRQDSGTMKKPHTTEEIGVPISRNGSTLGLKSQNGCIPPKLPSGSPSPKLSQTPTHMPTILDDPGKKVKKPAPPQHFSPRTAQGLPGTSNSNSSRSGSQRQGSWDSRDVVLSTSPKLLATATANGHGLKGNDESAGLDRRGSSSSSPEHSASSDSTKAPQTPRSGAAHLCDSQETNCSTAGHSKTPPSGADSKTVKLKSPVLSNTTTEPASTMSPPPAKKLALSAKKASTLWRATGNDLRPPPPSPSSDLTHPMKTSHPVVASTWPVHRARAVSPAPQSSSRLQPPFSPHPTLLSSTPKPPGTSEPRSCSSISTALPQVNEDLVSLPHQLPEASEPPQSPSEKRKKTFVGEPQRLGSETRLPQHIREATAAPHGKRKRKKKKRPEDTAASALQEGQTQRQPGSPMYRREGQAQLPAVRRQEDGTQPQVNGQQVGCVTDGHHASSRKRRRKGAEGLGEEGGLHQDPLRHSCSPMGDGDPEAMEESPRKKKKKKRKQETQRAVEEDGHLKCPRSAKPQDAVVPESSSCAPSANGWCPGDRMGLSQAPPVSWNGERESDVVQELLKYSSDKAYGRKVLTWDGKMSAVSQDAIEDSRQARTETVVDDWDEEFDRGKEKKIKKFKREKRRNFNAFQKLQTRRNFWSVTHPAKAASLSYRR
Method in brief: as §1

USP38 = target: T2, USP38 (UniProt Q8NB14)
T2 sequence (whole entry): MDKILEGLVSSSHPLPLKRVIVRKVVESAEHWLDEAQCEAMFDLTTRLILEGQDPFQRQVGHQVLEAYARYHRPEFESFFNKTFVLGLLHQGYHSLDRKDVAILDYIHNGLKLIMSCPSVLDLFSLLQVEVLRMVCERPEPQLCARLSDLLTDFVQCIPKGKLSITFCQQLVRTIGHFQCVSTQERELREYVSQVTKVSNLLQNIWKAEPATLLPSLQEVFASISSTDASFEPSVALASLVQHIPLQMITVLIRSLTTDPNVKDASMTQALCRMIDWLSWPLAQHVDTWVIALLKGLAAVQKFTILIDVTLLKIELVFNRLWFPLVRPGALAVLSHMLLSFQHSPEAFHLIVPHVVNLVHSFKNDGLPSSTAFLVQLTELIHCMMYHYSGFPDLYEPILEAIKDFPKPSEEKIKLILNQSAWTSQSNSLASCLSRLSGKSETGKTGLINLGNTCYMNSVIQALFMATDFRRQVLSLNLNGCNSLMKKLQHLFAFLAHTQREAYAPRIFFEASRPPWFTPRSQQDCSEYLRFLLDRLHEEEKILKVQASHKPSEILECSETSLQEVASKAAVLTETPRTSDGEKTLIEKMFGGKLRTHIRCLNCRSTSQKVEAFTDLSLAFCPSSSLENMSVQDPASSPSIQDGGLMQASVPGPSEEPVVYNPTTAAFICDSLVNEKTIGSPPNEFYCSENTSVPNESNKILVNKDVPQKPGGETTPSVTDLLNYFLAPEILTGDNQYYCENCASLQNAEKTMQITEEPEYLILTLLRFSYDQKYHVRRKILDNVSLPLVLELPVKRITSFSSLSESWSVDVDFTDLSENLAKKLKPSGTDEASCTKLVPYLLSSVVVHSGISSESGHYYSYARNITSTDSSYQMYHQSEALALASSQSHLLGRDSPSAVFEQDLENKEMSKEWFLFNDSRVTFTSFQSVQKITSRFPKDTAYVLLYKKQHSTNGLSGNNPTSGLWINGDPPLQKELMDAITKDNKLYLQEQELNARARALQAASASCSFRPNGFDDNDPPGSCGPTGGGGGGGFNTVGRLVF
Method in brief: as §1

USP39 = target: T3, USP39 (UniProt Q53GS9)
T3 sequence (whole entry): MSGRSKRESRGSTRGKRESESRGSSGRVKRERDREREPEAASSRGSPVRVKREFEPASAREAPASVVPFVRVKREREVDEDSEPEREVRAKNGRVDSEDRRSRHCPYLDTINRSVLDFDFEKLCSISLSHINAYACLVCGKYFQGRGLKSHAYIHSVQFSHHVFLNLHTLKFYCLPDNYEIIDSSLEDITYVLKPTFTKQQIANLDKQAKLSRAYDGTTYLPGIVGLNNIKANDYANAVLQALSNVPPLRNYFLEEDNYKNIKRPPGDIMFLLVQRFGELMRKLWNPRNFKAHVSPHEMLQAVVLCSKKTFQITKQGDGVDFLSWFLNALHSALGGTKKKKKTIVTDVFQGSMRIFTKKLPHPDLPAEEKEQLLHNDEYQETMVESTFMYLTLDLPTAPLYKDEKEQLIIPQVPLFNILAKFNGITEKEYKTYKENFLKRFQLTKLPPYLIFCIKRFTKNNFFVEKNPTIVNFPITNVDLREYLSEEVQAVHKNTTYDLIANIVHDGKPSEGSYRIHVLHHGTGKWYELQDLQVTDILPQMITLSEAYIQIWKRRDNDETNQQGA
Method in brief: as §1

USP4 = target: T4, USP4 (UniProt Q13107)
T4 sequence (whole entry): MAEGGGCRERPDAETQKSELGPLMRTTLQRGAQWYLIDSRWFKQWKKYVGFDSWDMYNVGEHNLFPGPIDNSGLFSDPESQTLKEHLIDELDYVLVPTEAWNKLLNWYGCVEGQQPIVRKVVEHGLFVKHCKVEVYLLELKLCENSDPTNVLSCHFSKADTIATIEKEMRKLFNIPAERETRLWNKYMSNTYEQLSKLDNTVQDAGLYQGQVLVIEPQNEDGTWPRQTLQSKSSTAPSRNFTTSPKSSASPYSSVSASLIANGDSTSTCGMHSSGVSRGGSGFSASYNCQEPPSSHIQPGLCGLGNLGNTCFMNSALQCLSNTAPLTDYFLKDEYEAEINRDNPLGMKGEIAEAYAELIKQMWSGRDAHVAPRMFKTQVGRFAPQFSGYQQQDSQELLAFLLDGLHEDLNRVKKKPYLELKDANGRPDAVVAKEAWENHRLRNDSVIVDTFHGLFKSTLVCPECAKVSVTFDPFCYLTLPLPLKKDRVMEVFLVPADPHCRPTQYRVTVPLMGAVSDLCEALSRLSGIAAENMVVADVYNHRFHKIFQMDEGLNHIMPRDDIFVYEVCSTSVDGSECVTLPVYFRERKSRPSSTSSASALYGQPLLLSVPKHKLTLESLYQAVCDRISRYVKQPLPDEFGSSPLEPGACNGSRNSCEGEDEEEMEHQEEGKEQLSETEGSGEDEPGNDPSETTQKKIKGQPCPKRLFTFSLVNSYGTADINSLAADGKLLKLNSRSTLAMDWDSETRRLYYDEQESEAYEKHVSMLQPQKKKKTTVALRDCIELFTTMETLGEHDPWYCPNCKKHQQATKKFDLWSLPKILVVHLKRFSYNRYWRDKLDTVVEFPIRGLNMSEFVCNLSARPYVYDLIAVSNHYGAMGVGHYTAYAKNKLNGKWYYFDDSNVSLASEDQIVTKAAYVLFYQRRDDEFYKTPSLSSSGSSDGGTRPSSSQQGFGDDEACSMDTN
Method in brief: as §1

Measured: log2 ratio of Biotin-Ahx-Ub-VS probe labelling

Chain of USP34 (Q70CQ2 whole entry, the tested form may be a part): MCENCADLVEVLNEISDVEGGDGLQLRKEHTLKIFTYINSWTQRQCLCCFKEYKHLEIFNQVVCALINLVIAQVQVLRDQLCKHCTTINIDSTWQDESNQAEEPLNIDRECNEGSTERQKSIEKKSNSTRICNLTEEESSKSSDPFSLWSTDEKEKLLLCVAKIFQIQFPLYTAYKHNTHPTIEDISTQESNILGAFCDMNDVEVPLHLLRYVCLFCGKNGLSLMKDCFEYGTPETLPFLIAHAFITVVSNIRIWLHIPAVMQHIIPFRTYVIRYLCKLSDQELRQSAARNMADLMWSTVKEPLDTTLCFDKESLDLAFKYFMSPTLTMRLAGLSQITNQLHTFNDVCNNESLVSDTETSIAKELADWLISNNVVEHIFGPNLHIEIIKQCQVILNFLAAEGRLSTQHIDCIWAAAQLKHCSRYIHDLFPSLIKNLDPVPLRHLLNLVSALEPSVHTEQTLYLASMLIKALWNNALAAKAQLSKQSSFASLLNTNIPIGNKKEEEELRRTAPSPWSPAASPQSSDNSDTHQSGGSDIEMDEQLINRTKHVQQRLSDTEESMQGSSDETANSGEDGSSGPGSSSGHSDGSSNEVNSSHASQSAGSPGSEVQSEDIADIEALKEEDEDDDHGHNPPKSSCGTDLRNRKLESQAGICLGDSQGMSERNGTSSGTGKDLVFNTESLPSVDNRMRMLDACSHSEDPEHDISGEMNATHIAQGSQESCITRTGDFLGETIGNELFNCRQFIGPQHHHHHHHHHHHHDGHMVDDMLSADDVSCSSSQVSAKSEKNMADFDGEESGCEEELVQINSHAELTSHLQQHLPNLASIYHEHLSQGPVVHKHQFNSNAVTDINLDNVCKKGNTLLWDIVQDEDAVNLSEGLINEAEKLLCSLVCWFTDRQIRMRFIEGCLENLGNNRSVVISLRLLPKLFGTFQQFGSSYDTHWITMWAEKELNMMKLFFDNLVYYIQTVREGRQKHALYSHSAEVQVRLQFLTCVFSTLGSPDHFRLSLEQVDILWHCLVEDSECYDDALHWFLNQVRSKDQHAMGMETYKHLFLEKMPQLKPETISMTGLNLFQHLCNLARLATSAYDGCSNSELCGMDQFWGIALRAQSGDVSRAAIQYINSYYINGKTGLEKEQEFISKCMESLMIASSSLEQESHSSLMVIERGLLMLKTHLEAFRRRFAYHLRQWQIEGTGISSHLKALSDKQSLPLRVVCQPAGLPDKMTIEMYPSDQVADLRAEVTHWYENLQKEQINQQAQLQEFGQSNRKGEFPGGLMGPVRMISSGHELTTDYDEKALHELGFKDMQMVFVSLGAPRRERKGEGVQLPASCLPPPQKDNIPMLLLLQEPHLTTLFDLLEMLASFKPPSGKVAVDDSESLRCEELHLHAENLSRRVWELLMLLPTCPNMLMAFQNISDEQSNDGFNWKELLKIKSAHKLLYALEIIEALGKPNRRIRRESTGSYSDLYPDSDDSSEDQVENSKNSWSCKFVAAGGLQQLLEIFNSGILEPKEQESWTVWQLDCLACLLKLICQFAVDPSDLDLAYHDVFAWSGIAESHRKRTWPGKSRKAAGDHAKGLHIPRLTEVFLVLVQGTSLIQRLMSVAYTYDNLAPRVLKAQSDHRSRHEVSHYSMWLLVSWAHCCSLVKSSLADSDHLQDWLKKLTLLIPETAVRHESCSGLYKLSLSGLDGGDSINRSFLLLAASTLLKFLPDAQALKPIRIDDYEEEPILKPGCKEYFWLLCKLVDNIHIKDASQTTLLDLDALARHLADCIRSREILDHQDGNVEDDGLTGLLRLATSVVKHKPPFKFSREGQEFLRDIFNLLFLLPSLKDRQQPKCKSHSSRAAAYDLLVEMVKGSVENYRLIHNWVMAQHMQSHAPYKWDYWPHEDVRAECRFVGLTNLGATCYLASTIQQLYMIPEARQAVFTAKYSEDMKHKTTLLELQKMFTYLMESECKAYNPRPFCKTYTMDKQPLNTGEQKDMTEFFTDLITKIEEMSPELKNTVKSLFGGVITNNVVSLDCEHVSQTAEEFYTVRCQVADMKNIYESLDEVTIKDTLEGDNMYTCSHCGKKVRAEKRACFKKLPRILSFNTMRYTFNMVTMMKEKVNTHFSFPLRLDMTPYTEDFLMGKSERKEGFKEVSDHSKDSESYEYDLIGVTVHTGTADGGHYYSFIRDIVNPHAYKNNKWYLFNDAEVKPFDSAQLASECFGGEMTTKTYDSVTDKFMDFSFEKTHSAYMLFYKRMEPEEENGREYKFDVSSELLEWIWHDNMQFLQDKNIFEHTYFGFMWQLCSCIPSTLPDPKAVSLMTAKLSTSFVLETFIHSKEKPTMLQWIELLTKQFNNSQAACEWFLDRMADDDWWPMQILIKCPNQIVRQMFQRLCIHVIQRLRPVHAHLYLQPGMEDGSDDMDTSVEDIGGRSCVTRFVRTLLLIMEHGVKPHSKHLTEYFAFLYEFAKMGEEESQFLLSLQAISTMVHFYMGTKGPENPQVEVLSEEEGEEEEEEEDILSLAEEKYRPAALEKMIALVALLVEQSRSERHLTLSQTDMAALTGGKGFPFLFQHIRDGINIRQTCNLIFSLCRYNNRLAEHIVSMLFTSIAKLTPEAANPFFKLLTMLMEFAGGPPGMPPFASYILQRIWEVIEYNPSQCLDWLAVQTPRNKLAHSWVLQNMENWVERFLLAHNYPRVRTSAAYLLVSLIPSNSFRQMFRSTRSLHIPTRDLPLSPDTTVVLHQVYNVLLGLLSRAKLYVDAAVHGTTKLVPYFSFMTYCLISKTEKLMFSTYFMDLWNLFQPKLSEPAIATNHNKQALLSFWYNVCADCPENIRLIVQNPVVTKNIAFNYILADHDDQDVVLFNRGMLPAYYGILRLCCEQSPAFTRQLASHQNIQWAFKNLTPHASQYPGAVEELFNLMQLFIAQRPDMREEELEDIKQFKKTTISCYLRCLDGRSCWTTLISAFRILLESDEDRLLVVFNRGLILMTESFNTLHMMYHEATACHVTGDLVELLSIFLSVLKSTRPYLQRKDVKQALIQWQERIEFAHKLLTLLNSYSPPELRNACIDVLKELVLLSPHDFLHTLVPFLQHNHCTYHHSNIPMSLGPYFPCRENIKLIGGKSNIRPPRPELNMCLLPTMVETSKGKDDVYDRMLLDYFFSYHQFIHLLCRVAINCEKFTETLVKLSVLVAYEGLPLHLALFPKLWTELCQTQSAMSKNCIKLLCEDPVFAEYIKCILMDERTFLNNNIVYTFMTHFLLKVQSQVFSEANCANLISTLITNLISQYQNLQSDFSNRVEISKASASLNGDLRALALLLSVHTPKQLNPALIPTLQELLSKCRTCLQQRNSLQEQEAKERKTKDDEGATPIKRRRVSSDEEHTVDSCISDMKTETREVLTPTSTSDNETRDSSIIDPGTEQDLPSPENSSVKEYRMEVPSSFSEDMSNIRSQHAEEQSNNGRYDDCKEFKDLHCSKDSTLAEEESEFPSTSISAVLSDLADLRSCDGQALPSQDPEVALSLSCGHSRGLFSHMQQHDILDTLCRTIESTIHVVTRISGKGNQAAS

CC1Cc2ccccc2N1C(=O)CCl (stereo not given)
inactive: USP34 -0.159 | USP36 0.0162 | USP38 -0.00784 | USP39 -0.0124 | USP4 -0.603
